Experimental data published in PubChem BioAssay (EPA / NIEHS).
Active and inactive are the calls of the source. How the source made its calls: active means hit-call score of the fitted dose curve at least 0.9, where 1 is the maximum; inactive means score below 0.9.

Legend:
Settings in all cases: mRNA level, 48 h; actives raise or lower the signal
[1] = read-out: MicroRNA 122 (MIR122), gene 406906; assay: LTEA_HepaRG_MIR122: Life Technologies and Expression Analysis (LTEA) Assay for MicroRNA 122 (MIR122) using HepaRG (AID 2283516); further: the transcript read is the microRNA miR-122
Summary of the method: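 Differentiated human HepaRG cells in serum-free induction medium exposed 48 h to 8 half-log concentrations from 100 uM in 0.5% DMSO, duplicate. MIR122 quantified by Fluidigm TaqMan qRT-PCR, normalised to ACTB, GAPDH, POLR2A; fold change fitted bidirectionally versus DMSO.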

[2] = read-out: matrix metalloproteinase-10 (MMP10), MMP10 (gene 4319); assay: LTEA_HepaRG_MMP10: Life Technologies and Expression Analysis (LTEA) Assay for matrix metalloproteinase-10 (MMP10) using HepaRG (AID 2283517)
Summary of the method: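 HepaRG, collagen I, ~100,000 cells/well; serum-free induction medium; 48 h exposure, duplicate, 8-pt half-log to 100 uM, 0.5% DMSO. Readout: TaqMan qRT-PCR, normalized to ACTB/GAPDH/POLR2A; bidirectional fit vs DMSO.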

[3] = read-out: MYC, MYC (gene 4609); assay: LTEA_HepaRG_MYC: Life Technologies and Expression Analysis (LTEA) Assay for MYC using HepaRG (AID 2283518)
Summary of the method: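 Differentiated HepaRG cells exposed 48 h in serum-free induction medium to 8 concentrations (top 100 uM, half-log steps; 0.5% DMSO), duplicate. MYC mRNA measured by Fluidigm qRT-PCR, normalized to ACTB, GAPDH, POLR2A; bidirectional fit versus DMSO.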

[4] = read-out: matrix metalloproteinase-3 (MMP3), MMP3 (gene 4314); assay: LTEA_HepaRG_MMP3: Life Technologies and Expression Analysis (LTEA) Assay for matrix metalloproteinase-3 (MMP3) using HepaRG (AID 2283519)
Summary of the method: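 Differentiated human HepaRG cells, plated 48 h on collagen I, were exposed in duplicate for 48 h in serum-free induction medium to eight half-log concentrations up to 100 uM in 0.5% DMSO. MMP3 mRNA was quantified by TaqMan qRT-PCR, normalised to ACTB, GAPDH and POLR2A.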

[5] = read-out: Paternally Expressed 10 (PEG10), PEG10 (gene 23089); assay: LTEA_HepaRG_PEG10: Life Technologies and Expression Analysis (LTEA) Assay for Paternally Expressed 10 (PEG10) using HepaRG (AID 2283520)
Summary of the method: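 Differentiated HepaRG cells exposed 48 h in serum-free induction medium to eight half-log concentrations topping at 100 uM, 0.5% DMSO, in duplicate. PEG10 mRNA quantified by TaqMan qRT-PCR, normalized to ACTB, GAPDH and POLR2A; bidirectional fit versus DMSO.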

[6] = read-out: Protein phosphatase 2A (PPP2R4), PTPA (gene 5524); assay: LTEA_HepaRG_PPP2R4: Life Technologies and Expression Analysis (LTEA) Assay for Protein phosphatase 2A (PPP2R4) using HepaRG (AID 2283522)
Summary of the method: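 Differentiated human HepaRG cells in serum-free induction medium were exposed 48 h to 8 concentrations (top 100 µM, half-log steps, duplicate) in 0.5% DMSO. PPP2R4 mRNA was measured by TaqMan qRT-PCR, normalised to ACTB, GAPDH and POLR2A, and fitted bidirectionally versus DMSO.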

[7] = read-out: Phosphatase and tensin (PTEN), PTEN (gene 5728); assay: LTEA_HepaRG_PTEN: Life Technologies and Expression Analysis (LTEA) Assay for Phosphatase and tensin (PTEN) using HepaRG (AID 2283523)
Summary of the method: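 Differentiated human HepaRG cells, plated 48 h then switched to serum-free induction medium, were exposed in duplicate for 48 h to eight half-log concentrations up to 100 uM in 0.5% DMSO. PTEN mRNA measured by TaqMan qRT-PCR, normalized to ACTB/GAPDH/POLR2A, bidirectional fit versus DMSO.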

[8] = read-out: solute carrier (SLC22A1), SLC22A1 (gene 6580); assay: LTEA_HepaRG_SLC22A1: Life Technologies and Expression Analysis (LTEA) Assay for solute carrier (SLC22A1) using HepaRG (AID 2283524)
Summary of the method: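 Human HepaRG cells were plated 48 h, switched to serum-free induction medium, then exposed in duplicate for 48 h to 8-point half-log series from 100 uM in 0.5% DMSO. SLC22A1 mRNA measured by qRT-PCR, normalized to ACTB/GAPDH/POLR2A, fitted bidirectionally versus DMSO.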

[9] = read-out: Pyruvate Dehydrogenase Kinase 4 (PDK4), PDK4 (gene 5166); assay: LTEA_HepaRG_PDK4: Life Technologies and Expression Analysis (LTEA) Assay for Pyruvate Dehydrogenase Kinase 4 (PDK4) using HepaRG (AID 2283525)
Summary of the method: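 Differentiated human HepaRG cells, pre-cultured 48 h, were exposed in duplicate for 48 h in serum-free induction medium to eight half-log concentrations up to 100 uM in 0.5% DMSO. PDK4 mRNA was quantified by qRT-PCR, normalized to ACTB, GAPDH and POLR2A, bidirectional fitting versus DMSO.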

[10] = read-out: NAD(P)H dehydrogenase [quinone] 1 (NQO1), NQO1 (gene 1728); assay: LTEA_HepaRG_NQO1: Life Technologies and Expression Analysis (LTEA) Assay for NAD(P)H dehydrogenase [quinone] 1 (NQO1) using HepaRG (AID 2283526)
Summary of the method: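 Differentiated human HepaRG cells in serum-free induction medium, dosed in duplicate for 48 h at 8 half-log concentrations up to 100 uM in 0.5% DMSO. NQO1 mRNA by qRT-PCR normalized to ACTB, GAPDH, POLR2A; bidirectional fit versus DMSO baseline.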

[11] = read-out: Nuclear factor erythroid 2-related factor 2 (Homo sapiens) (UniProt Q16236); assay: LTEA_HepaRG_NFE2L2: Life Technologies and Expression Analysis (LTEA) Assay for Nuclear factor erythroid 2-related factor 2 (NFE2L2) Transcription Factor using HepaRG (AID 2283527);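 further: TaqMan qRT-PCR transcript level normalised to ACTB GAPDH and POLR2A housekeeping genes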
Summary of the method: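 Differentiated human HepaRG cells in serum-free induction medium were exposed for 48 h to eight concentrations (top 100 uM, half-log dilutions, 0.5% DMSO), in duplicate. NFE2L2 mRNA was quantified by TaqMan qRT-PCR, normalized to ACTB, GAPDH and POLR2A, with bidirectional fitting versus DMSO.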

[12] = read-out: succinate dehydrogenase complex iron sulfur subunit B (SDHB), SDHB (gene 6390); assay: LTEA_HepaRG_SDHB: Life Technologies and Expression Analysis (LTEA) Assay for succinate dehydrogenase complex iron sulfur subunit B (SDHB) using HepaRG (AID 2283528)
Summary of the method: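 HepaRG cells (~100,000/well, plated 48 h) exposed in duplicate for 48 h in serum-free induction medium to 8-point half-log series from 100 uM in 0.5% DMSO; mRNA by qRT-PCR normalised to ACTB, GAPDH, POLR2A; bidirectional fit versus DMSO.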

[13] = read-out: Signal transducer and activator of transcription 3 (Homo sapiens) (UniProt P40763); assay: LTEA_HepaRG_STAT3: Life Technologies and Expression Analysis (LTEA) Assay for Signal transducer and activator of transcription (STAT3) using HepaRG (AID 2283529)
Summary of the method: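 Differentiated human HepaRG cells in serum-free induction medium were exposed in duplicate for 48 h to eight half-log concentrations up to 100 uM in 0.5% DMSO. STAT3 mRNA was quantified by TaqMan qRT-PCR, normalized to ACTB, GAPDH and POLR2A, and fitted bidirectionally against DMSO.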

[14] = read-out: solute carrier (SLCO1B1), SLCO1B1 (gene 10599); assay: LTEA_HepaRG_SLCO1B1: Life Technologies and Expression Analysis (LTEA) Assay for solute carrier (SLCO1B1) using HepaRG (AID 2283530)
Summary of the method: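 Differentiated human HepaRG cells were exposed for 48 h in serum-free induction medium to eight half-log concentrations, top 100 uM, in 0.5% DMSO. SLCO1B1 mRNA was measured by qRT-PCR, normalized to ACTB, GAPDH and POLR2A, and fitted bidirectionally against DMSO.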

[15] = read-out: sulfotransferase 2A1 (SULT2A1), SULT2A1 (gene 6822); assay: LTEA_HepaRG_SULT2A1: Life Technologies and Expression Analysis (LTEA) Assay for sulfotransferase 2A1 (SULT2A1) using HepaRG (AID 2283531)
Summary of the method: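 HepaRG human liver cells, 48 h exposure in serum-free induction medium to 8 half-log concentrations topping at 100 µM (0.5% DMSO), duplicate wells. SULT2A1 mRNA measured by TaqMan qRT-PCR, normalized to ACTB/GAPDH/POLR2A; bidirectional fit against DMSO.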

[16] = read-out: Transforming Growth Factor (TGFA), TGFA (gene 7039); assay: LTEA_HepaRG_TGFA: Life Technologies and Expression Analysis (LTEA) Assay for Transforming Growth Factor (TGFA) using HepaRG (AID 2283532)
Summary of the method: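 Differentiated human HepaRG cells, plated 48 h then switched to serum-free induction medium, were exposed in duplicate for 48 h to 8-point half-log series from 100 uM in 0.5% DMSO. TGFA mRNA measured by qRT-PCR, normalized to ACTB/GAPDH/POLR2A, bidirectional fit versus DMSO.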

[17] = read-out: Transforming Growth Factor (TGFB1), TGFB1 (gene 7040); assay: LTEA_HepaRG_TGFB1: Life Technologies and Expression Analysis (LTEA) Assay for Transforming Growth Factor (TGFB1) Transporter using HepaRG (AID 2283533)
Summary of the method: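 Differentiated HepaRG cells exposed 48 hr in serum-free induction medium to eight half-log concentrations up to 100 uM (0.5% DMSO), duplicate; TGFB1 mRNA by TaqMan qRT-PCR normalised to ACTB, GAPDH, POLR2A; bidirectional fit against DMSO.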

[18] = read-out: TIMP1, TIMP1 (gene 7076); assay: LTEA_HepaRG_TIMP1: Life Technologies and Expression Analysis (LTEA) Assay for TIMP1 using HepaRG (AID 2283534);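 further: TaqMan qRT-PCR signal normalized to ACTB GAPDH and POLR2A housekeeping genes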
Summary of the method: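 Differentiated HepaRG cells exposed 48 h in serum-free induction medium, duplicates, eight half-log concentrations from 100 uM in 0.5% DMSO. TIMP1 mRNA by qRT-PCR normalized to ACTB, GAPDH, POLR2A; bidirectional fitting against DMSO.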

[19] = read-out: Tumor necrosis factor receptor 1 (TNFRSF1A), TNFRSF1A (gene 7132); assay: LTEA_HepaRG_TNFRSF1A: Life Technologies and Expression Analysis (LTEA) Assay for Tumor necrosis factor receptor 1 (TNFRSF1A) using HepaRG (AID 2283535)
Summary of the method: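 Differentiated HepaRG cells in serum-free induction medium, exposed 48 h in duplicate to 8 half-log concentrations up to 100 uM in 0.5% DMSO. TNFRSF1A mRNA by Fluidigm TaqMan qRT-PCR, normalized to ACTB, GAPDH, POLR2A; bidirectional fit.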

Measured: AC50

Chain of Nuclear factor erythroid 2-related factor 2 (Homo sapiens) (Q16236 whole entry, looked up): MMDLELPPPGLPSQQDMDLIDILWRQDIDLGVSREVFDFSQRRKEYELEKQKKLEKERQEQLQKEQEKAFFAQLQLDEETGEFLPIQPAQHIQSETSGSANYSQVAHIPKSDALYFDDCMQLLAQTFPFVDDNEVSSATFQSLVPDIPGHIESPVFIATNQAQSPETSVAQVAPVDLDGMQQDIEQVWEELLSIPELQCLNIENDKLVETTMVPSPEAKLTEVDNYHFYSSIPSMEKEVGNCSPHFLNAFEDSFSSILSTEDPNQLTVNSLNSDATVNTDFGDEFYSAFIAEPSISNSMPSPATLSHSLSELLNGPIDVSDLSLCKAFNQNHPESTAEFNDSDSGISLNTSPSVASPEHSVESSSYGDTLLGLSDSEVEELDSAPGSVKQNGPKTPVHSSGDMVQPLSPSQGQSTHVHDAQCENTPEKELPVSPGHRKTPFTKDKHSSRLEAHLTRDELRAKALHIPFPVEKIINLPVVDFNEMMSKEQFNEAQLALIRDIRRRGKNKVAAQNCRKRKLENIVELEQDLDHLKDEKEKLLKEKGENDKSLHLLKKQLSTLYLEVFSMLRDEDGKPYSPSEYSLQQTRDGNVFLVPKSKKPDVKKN
Chain of Signal transducer and activator of transcription 3 (Homo sapiens) (P40763 whole entry, looked up): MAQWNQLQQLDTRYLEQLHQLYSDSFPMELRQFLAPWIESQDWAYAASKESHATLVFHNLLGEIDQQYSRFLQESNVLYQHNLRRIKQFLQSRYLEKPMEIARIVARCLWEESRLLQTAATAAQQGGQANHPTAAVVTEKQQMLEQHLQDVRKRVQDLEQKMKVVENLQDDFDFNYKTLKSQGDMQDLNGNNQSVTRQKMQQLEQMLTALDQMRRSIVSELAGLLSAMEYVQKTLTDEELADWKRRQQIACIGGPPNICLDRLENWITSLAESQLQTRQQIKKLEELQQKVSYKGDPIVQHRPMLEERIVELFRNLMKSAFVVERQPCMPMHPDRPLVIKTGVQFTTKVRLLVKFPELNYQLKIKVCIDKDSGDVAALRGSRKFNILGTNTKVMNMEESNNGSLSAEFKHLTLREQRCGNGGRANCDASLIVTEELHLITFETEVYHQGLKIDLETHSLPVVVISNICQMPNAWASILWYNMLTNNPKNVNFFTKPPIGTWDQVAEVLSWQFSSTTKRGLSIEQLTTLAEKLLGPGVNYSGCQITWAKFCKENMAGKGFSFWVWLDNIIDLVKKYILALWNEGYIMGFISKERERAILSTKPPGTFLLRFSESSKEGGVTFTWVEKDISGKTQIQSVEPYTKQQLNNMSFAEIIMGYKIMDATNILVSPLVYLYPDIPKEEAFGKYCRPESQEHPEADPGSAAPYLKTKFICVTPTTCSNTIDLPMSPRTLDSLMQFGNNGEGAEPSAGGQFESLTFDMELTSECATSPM

CCCCCCCCCCCCCCOS(=O)(=O)O
active: [8] 80.6 µM | [9] 49.6 µM
inactive: all other assays above
